Assay outcomes from PubChem BioAssay.
A selection: hits, their analogues and other compounds. The true share with any hit is near 1.5%.
Cardiac RTF inh: cardiac RTF calcium desensitization | P19429+P45379 | IANBD-labeled cardiac RTF, Ca2+ fluorescence | inhibition, % at 7.15 µM | actives 0.12% (n = 340,000);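 active = inhibition above the mean inhibition of all tested compounds plus 3 SD, cut at about 17% in these data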;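 note: assay run at fixed EC70 calcium of 1.6 mM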
RTF Ca sens act: cardiac RTF calcium sensitization | activation, % at 7.2 µM | AID 493008 | P19429+P45379 | actives 0.24% (n = 340,000) | IANBD-labeled TnC RTF fluorescence at EC20 calcium; 0% EC20 calcium, 100% full calcium;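 active = activation above the mean over all tested compounds plus 3 SD, cut at about 30% in these data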;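 note: rise in fluorescence read as greater calcium sensitivity of cardiac thin filaments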
IDE inh: cellular human IDE inhibition; HEK cells, FAbetaB cleavage, fluorescence polarization; inhibition, % at 5.59 µM; actives 0.41% (n = 320,000); AID 434962;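 active = percent inhibition above the average of all tested compounds plus 3 SD, set per screening campaign, cut at about 16% in these data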;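 note: IDE supplied by intact live HEK cells; FP after avidin binding of uncleaved biotin substrate so inhibition keeps polarization high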
Target sequence (P14735 whole entry, looked up): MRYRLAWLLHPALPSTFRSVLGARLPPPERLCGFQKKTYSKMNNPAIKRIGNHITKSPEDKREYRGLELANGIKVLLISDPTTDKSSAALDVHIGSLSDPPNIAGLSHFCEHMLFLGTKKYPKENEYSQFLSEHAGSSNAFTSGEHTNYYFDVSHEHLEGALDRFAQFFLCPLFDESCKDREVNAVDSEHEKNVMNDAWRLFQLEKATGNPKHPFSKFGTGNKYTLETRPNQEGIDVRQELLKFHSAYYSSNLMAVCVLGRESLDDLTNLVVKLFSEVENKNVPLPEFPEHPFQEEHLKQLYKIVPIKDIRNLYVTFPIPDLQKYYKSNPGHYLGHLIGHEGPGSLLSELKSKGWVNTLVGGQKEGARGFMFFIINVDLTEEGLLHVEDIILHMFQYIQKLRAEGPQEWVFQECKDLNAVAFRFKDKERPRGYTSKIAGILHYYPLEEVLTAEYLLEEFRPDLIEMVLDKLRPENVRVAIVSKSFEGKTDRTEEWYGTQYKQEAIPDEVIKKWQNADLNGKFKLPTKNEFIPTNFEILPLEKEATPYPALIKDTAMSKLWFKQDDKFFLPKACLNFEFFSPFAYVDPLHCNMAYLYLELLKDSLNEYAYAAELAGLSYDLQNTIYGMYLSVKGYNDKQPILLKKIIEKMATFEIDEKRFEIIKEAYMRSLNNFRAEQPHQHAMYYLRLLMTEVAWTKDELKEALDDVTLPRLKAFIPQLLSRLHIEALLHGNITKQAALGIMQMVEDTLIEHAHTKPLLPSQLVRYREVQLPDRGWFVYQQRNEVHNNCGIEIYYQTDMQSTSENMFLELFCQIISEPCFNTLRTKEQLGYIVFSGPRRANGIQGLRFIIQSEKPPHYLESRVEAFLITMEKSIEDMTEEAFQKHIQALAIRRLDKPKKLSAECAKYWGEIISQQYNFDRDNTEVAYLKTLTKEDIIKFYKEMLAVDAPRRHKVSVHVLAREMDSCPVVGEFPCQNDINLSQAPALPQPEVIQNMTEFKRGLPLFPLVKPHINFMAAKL
CRFBP-R2 agonist: CRF-BP/CRF-R2 complex agonism. HEK293 CRF-R2/CRF-BP, calcium dye fluorescence (FLIPR); percent of saturating CRF peptide response. activation, % at 13.2 µM. actives 0.46% (n = 350,000);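 active = activation of at least 50%, plus an integration ratio under a set limit after plate pattern correction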
IDE act: IDE (human) activation, cell-based; HEK cells, FAbeta-B cleavage, fluorescence polarization; 0% vehicle, 100% cell-free pure enzyme wells; actives 0.073% (n = 340,000); P14735; activation, % at 5.96 µM;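 active = activation above the mean of all tested compounds plus 3 SD, set per screening campaign, cut at about 17% in these data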
CRFBP-R2 block: antagonists of CRF-binding protein/CRF-R2 receptor complex. AID 588475. HEK293 CRF-R2/CRF-BP, CRF-induced calcium fluorescence. inhibition, % at 11.8 µM. actives 0.59% (n = 350,000);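 active = inhibition of the ligand-induced calcium signal above about 50% at the single tested concentration, limit read from the data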
Hits are given with their value; - = inactive; . = not tested or not shown.

SMILES | Cardiac RTF inh | RTF Ca sens act | IDE inh | CRFBP-R2 agonist | IDE act | CRFBP-R2 block
O=C(OCC1CC(c2ccccc2Cl)=NO1)c1ccc(Br)cc1 (centres undefined) | - | - | - | - | - | -
O=C(Nc1nnc(S(=O)(=O)Nc2ccccc2)s1)c1ccccc1Cl | - | - | - | - | - | 75.9
CN(C)c1ccc(/C=C2\SC(=O)N(CC(O)Cn3c4ccccc4c4ccccc43)C2=O)cc1 (centres undefined) | - | 55 | - | 96 | - | -
Cc1ccc(S(=O)(=O)N2[C@@H](c3ccc(F)cc3)C(C(=O)O)=CC[C@H]2c2cccs2)cc1 | - | - | - | - | - | -
Cc1c(-c2ccc(Cl)cc2)[n+](=O)c(-c2ccccc2)cn1[O-] | . | . | - | - | . | 110.8
CCn1c(Oc2ccccc2)nc2c1c(=O)n(C)c(=O)n2C | - | - | - | - | - | -
C=CCN(CC=C)Cc1c(O)ccc2c(=O)c(-c3ccccc3)coc12 | - | - | - | - | - | -
CC(=O)C1=C(c2cccc([N+](=O)[O-])c2)N(C(C)=O)n2c(C)nnc2S1 | - | - | - | - | - | 54
O=C1C(=Cc2ccc(Br)o2)C(=O)c2ccccc21 | 33.1 | - | - | - | - | -
COC(=O)c1ccc(NC(=O)CSc2nnc(-c3cccnc3)o2)cc1 | - | - | - | - | - | -
CCOC(=O)C1=NN(C(=O)c2ccc(C)cc2)C(O)(c2ccc(Cl)cc2)C1 (centres undefined) | - | - | - | 89.8 | - | -
CCOC(=O)C1CCCN(C2CC(=O)N(c3ccccc3)C2=O)C1 (centres undefined) | - | - | - | - | - | 67
O=S(=O)(NCc1ccccn1)c1cc(C(F)(F)F)ccc1Cl | - | - | - | - | - | -
CCN(CC)c1ccc(N=Cc2ccc(N(CC)CC)cc2O)cc1 | - | - | - | 93.9 | - | -
Cc1ccc(C(=O)NCCNC(=O)Cc2ccccc2)cn1 | - | - | - | - | - | -
COc1ccc2c(c1OC)C(=O)N1C2SC[C@H]1C(=O)NC1CCCC1 (some centres undefined) | - | - | - | - | - | -
CCCCc1ccc(NC(=S)Nc2cccnc2)cc1 | - | - | - | - | - | 53
Cc1ccc(S(=O)(=O)N2CCOCC2)cc1C(=O)Nc1ccc(-c2cn3ccsc3n2)cc1 | - | - | 19.9 | - | - | -
CC(=O)Nc1ccc(Nc2nc3ccccc3nc2NS(=O)(=O)c2ccc(Cl)c([N+](=O)[O-])c2)cc1 | - | - | . | - | - | 64.6
COC(=O)c1cc(OC)c(OC)cc1NC(=O)c1c(-c2ccccc2Cl)noc1C | - | - | - | - | - | 63
COc1ccccc1NC(=S)NC(=O)c1c(-c2ccccc2Cl)noc1C | - | - | - | - | - | -
COc1cc(/C=N/n2c(C)nc3ccccc3c2=O)cc(OC)c1O | - | - | - | - | - | -
O=c1[nH]c2cc3c(cc2cc1C(c1nnnn1C1CCCC1)N1CCCc2ccccc21)OCCO3 (centres undefined) | - | - | . | 57 | - | -
C=CCO/N=C/C1C(=O)CC(C)(C)CC1=O | - | - | - | - | - | -
COC(=O)c1cc(OC)c(OC)cc1NC(=O)c1ccco1 | - | - | - | - | - | 76
SMILES | Cardiac RTF inh | RTF Ca sens act | IDE inh | CRFBP-R2 agonist | IDE act | CRFBP-R2 block
CCCC(=O)OCCNc1cc(Sc2nc3ccccc3[nH]2)c2nonc2c1[N+](=O)[O-] | - | - | - | - | - | 91
CCOC(=O)C1(Cc2ccccc2)CCN(Cc2cn(CC(=O)OC)c3ccccc23)CC1 | - | - | - | - | - | -
Cc1ccc(OCC(=O)Nc2ccc(S(=O)(=O)N3CCCC3)cc2)cc1 | - | - | - | - | - | -
O=C(CCCN1C(=O)/C(=C\c2ccccc2)SC1=S)N1CCOCC1 | - | - | - | - | - | -
CS(=O)(=O)c1ccccc1C(=O)Nc1ccccc1Cc1ccccc1 | - | - | - | - | - | -
COc1ccc(-c2cn3nc(SCC(=O)NC4CCCCC4)ccc3n2)cc1 | - | - | - | - | - | -
COc1ccc(CNC(=O)c2sc(=S)n(-c3ccc(OC)cc3)c2N)cc1 | - | - | - | - | - | 66
CCN(CC)c1ccc(C=Nc2ccccc2)c(O)c1 | - | - | - | - | - | -
COc1ccc(C2=CC(c3ccco3)n3ncnc3N2)cc1 (centres undefined) | - | 82.6 | . | 170.1 | - | -
Cc1ccc(S(=O)(=O)N2CCC(c3nc4c(nnn4Cc4ccccc4)c(=O)[nH]3)CC2)cc1 | . | . | - | - | . | 63.5
CCc1nnc(SCC(=O)Nc2ccc3ccccc3c2)n1N | - | - | - | - | - | -
CCOC(=O)[C@H]1[C@H]2COc3ccc(C)cc3[C@@H]2N2C(=O)CN(CC3CCCO3)C(=O)[C@@]12C (some centres undefined) | - | - | - | - | - | -
CCOCCCn1c(SCc2nc3ccccc3s2)nc2ccccc2c1=O | - | - | - | 51.5 | - | -
COC(=O)c1cc(OC)c(OC)cc1NC(=O)C(C)Sc1ccc(C)cc1 (centres undefined) | - | - | - | - | - | 50
C=CCN(CC=C)S(=O)(=O)c1ccc(C(=O)Nc2nnc(COC)o2)cc1 | - | - | - | - | - | -
COc1ccccc1CCC(=O)NNC(=O)c1cccs1 | - | - | - | - | - | -
CC(=O)Nc1ccc(Sc2ncccc2C(=O)Nc2ccc(F)cc2)cn1 | - | - | - | 156.1 | - | -
COc1cc(Cl)c(C)cc1NC(=O)CSc1ccc(C)cc1 | - | - | - | - | - | 50.0
CCOC(=O)N1CCc2c(sc(NC(=O)c3ccc(S(=O)(=O)N4CCCC4)cc3)c2C#N)C1 | - | - | - | - | - | -
CC1CCCCN1S(=O)(=O)c1ccc(C(=O)Nc2nnc(-c3ccccc3Cl)o2)cc1 (centres undefined) | - | - | - | - | - | -
CSc1ccccc1NC(=O)CN(C)C(=O)c1ccc(-n2cccn2)cc1 | - | - | - | - | - | -
C=CCC[C@H](Cc1ccc(F)cc1)C(=O)OC[C@H](Cc1c[nH]c2ccccc12)NC(=O)[C@@H](CC=C)CC(=O)NCCO | - | - | - | 60 | - | -
COc1cc2c(cc1OC)[C@H](C)N(C(=O)NCc1ccccc1)CC2 | - | - | - | - | - | -
O=C1/C(=C/c2cccs2)SC(=S)N1NS(=O)(=O)c1ccccc1 | - | - | - | - | - | -
CN1/C(=C\C=N\O)C(C)(C)c2ccccc21 | - | - | - | - | - | -
C/C(=N\NC(=O)c1nnn(-c2nonc2N)c1CSc1ccc(Cl)cc1)c1ccco1 | - | - | - | - | - | -
O=C(NCc1ccco1)c1ccccc1NS(=O)(=O)c1ccc(Cl)s1 | - | - | - | - | - | -
O=C(Nc1cccc(O)c1)c1ccc(NC(=O)c2cccs2)cc1 | - | - | - | - | - | 68.0
